# ± gives the standard deviation of the averaged measurements. Targets with the largest changes are over-represented here; the source holds about 6,500 in all.
# Tests used:
# Test in all cases: NP40-soluble protein abundance relative to vehicle (solubility fold change) (ratio); higher = more soluble protein in presence of ATP
# [1] = target: T1, DDX50 (UniProt Q9BQ39)
# T1 sequence (whole entry): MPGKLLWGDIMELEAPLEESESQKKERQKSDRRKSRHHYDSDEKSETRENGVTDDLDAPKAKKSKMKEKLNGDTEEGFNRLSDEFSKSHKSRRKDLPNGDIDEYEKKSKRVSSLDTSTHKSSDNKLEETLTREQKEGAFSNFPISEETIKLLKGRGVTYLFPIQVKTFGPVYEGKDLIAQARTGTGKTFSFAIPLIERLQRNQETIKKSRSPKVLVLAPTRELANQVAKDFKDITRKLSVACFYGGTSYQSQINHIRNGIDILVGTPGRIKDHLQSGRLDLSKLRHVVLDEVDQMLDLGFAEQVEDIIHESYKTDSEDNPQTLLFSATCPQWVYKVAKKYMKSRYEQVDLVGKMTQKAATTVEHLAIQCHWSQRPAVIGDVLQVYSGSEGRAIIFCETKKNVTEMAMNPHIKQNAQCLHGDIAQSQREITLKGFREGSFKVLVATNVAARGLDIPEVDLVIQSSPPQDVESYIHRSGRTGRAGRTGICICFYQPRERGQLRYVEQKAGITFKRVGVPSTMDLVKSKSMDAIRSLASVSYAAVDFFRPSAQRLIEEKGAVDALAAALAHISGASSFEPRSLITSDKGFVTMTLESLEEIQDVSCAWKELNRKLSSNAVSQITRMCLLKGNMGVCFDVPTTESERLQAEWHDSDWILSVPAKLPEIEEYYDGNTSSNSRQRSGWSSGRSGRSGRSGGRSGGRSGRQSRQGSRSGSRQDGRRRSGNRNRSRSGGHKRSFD
# How it was run: (§1)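 Crude Jurkat lysate, prepared by Dounce homogenisation, was exposed to eight concentrations from 0.1 to 10 mM for 10 min at room temperature and then 3 min at 37 °C. Solubilisation used 0.8% NP40 with benzonase for 60 min at 4 °C, followed by ultracentrifugation and TMT labelling of the supernatant for LC-MS/MS. After vsn normalisation of intensities, each value is the fold change against the detergent-processed vehicle within each replicate, across three independent experiments.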
# [2] = target: T2, PINX1 (UniProt Q96BK5)
# T2 sequence (whole entry): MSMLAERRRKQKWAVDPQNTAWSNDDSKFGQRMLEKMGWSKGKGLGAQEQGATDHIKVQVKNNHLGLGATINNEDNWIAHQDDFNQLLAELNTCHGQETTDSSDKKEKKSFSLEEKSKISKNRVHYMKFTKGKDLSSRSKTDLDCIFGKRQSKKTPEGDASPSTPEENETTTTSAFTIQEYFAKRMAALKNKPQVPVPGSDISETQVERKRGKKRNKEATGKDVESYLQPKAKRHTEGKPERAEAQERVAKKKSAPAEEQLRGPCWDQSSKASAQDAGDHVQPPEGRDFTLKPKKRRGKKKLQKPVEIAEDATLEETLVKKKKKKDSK
# How it was run: as §1
# [3] = target: T3, UniProt Q969F9|Q969F9-2|G5E9V4
# T3 sequence (whole entry): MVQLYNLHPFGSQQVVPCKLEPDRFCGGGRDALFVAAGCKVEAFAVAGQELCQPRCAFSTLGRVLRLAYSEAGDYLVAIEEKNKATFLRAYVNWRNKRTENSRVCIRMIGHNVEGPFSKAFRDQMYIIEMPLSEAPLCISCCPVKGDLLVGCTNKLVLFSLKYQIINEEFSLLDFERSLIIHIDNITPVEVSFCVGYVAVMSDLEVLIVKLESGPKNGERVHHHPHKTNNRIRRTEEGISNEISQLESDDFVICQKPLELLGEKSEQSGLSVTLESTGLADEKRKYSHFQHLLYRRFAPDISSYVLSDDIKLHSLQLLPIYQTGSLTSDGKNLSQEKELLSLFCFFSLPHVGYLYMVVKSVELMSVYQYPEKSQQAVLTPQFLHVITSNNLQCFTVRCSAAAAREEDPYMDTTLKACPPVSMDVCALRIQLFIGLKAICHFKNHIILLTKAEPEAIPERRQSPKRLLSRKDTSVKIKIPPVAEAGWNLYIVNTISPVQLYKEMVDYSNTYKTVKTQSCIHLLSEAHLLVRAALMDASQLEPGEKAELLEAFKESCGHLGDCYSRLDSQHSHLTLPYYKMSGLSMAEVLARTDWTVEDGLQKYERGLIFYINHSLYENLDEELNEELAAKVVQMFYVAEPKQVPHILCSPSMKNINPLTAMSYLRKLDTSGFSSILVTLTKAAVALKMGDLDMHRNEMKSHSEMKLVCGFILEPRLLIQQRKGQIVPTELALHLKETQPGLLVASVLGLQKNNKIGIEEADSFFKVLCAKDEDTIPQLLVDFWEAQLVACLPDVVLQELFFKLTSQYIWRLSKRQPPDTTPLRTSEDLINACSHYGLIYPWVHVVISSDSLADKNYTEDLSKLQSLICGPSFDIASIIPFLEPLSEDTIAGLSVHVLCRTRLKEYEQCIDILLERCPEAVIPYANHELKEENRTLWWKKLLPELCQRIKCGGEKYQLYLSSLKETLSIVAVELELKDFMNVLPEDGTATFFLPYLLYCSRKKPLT
# How it was run: as §1
# [4] = target: T4, UniProt Q96G25|Q96G25-2
# T4 sequence (whole entry): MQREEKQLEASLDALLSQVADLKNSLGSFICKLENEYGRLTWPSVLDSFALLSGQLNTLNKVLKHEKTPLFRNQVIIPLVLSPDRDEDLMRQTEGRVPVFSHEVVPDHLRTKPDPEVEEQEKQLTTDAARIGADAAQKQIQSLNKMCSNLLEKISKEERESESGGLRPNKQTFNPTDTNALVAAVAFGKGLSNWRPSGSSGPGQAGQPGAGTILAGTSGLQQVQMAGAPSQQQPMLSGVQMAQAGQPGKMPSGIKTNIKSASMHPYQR
# How it was run: as §1
# [5] = target: T5, UniProt Q9BUA3
# T5 sequence (whole entry): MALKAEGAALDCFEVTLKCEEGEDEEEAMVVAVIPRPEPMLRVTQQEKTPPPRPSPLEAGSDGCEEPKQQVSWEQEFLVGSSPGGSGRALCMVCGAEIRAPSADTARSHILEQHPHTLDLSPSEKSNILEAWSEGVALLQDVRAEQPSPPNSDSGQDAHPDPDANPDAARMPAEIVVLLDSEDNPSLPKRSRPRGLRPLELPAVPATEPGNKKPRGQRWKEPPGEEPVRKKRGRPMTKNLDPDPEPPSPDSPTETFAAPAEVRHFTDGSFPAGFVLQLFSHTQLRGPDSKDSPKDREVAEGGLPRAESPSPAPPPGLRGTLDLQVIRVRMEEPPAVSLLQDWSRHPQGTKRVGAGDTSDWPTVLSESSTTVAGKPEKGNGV
# How it was run: as §1
# [6] = target: T6, UniProt Q9H993
# T6 sequence (whole entry): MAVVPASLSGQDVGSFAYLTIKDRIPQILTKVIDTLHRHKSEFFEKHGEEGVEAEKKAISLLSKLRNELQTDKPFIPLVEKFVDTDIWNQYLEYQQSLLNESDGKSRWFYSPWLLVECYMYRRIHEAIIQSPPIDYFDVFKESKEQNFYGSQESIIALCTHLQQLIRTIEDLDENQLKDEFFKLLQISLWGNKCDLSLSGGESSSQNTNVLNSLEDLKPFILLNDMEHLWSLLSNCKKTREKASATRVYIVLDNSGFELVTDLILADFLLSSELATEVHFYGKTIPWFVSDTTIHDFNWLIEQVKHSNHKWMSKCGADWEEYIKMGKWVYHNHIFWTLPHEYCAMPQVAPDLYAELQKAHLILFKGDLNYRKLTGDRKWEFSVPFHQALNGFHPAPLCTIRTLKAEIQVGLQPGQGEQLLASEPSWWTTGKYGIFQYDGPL
# How it was run: as §1
# [7] = target: T7, VRK1 (UniProt Q99986)
# T7 sequence (whole entry): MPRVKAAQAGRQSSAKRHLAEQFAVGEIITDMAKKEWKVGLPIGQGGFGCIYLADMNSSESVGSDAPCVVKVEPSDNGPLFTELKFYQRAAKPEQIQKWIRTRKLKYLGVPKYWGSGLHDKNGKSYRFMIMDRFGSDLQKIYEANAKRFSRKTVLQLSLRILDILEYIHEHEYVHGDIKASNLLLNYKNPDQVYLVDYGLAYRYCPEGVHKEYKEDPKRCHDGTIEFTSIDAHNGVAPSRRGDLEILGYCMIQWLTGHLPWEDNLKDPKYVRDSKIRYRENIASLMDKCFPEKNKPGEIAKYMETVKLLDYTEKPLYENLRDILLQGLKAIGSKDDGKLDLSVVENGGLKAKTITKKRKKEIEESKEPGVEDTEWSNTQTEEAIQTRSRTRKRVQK
# How it was run: as §1
structure (smiles),measurement,setting,value
Nc1ncnc2c1ncn2[C@@H]1O[C@H](COP(=O)(O)OP(=O)(O)OP(=O)(O)O)[C@@H](O)[C@H]1O [adenosine triphosphate],NP40-soluble protein abundance,[1]; concentration: 1mM,1.35 ± 0.086
same,NP40-soluble protein abundance,[1]; concentration: 2mM,1.67 ± 0.17
same,NP40-soluble protein abundance,[1]; concentration: 4mM,2.19 ± 0.26
same,NP40-soluble protein abundance,[1]; concentration: 6mM,2.88 ± 0.35
same,NP40-soluble protein abundance,[1]; concentration: 8mM,3.54 ± 0.54
same,NP40-soluble protein abundance,[1]; concentration: 10mM,4.32 ± 0.63
same,NP40-soluble protein abundance,[2]; concentration: 1mM,1.52 ± 0.023
same,NP40-soluble protein abundance,[2]; concentration: 2mM,1.64 ± 0.086
same,NP40-soluble protein abundance,[2]; concentration: 4mM,1.78 ± 0.11
same,NP40-soluble protein abundance,[2]; concentration: 6mM,1.95 ± 0.1
same,NP40-soluble protein abundance,[2]; concentration: 8mM,1.91 ± 0.13
same,NP40-soluble protein abundance,[2]; concentration: 10mM,2.03 ± 0.14
same,NP40-soluble protein abundance,[3]; concentration: 1mM,1.07 ± 0.16
same,NP40-soluble protein abundance,[3]; concentration: 2mM,1.11 ± 0.22
same,NP40-soluble protein abundance,[3]; concentration: 4mM,1.05 ± 0.26
same,NP40-soluble protein abundance,[3]; concentration: 6mM,1.05 ± 0.15
same,NP40-soluble protein abundance,[3]; concentration: 8mM,0.905 ± 0.044
same,NP40-soluble protein abundance,[3]; concentration: 10mM,0.962 ± 0.11
same,NP40-soluble protein abundance,[4]; concentration: 1mM,1 ± 0.11
same,NP40-soluble protein abundance,[4]; concentration: 2mM,0.976 ± 0.074
same,NP40-soluble protein abundance,[4]; concentration: 4mM,1.06 ± 0.035
same,NP40-soluble protein abundance,[4]; concentration: 6mM,1.07 ± 0.11
same,NP40-soluble protein abundance,[4]; concentration: 8mM,0.993 ± 0.039
same,NP40-soluble protein abundance,[4]; concentration: 10mM,0.965 ± 0.1
same,NP40-soluble protein abundance,[5]; concentration: 1mM,1.02 ± 0.11
same,NP40-soluble protein abundance,[5]; concentration: 2mM,1.03 ± 0.09
same,NP40-soluble protein abundance,[5]; concentration: 4mM,1.03 ± 0.082
same,NP40-soluble protein abundance,[5]; concentration: 6mM,1.04 ± 0.12
same,NP40-soluble protein abundance,[5]; concentration: 8mM,0.992 ± 0.08
same,NP40-soluble protein abundance,[5]; concentration: 10mM,1 ± 0.019
same,NP40-soluble protein abundance,[6]; concentration: 1mM,1.08 ± 0.068
same,NP40-soluble protein abundance,[6]; concentration: 2mM,1.05 ± 0.06
same,NP40-soluble protein abundance,[6]; concentration: 4mM,1.02 ± 0.039
same,NP40-soluble protein abundance,[6]; concentration: 6mM,0.991 ± 0.072
same,NP40-soluble protein abundance,[6]; concentration: 8mM,1.04 ± 0.047
same,NP40-soluble protein abundance,[6]; concentration: 10mM,1.01 ± 0.053
same,NP40-soluble protein abundance,[7]; concentration: 1mM,1.39 ± 0.026
same,NP40-soluble protein abundance,[7]; concentration: 2mM,1.43 ± 0.021
same,NP40-soluble protein abundance,[7]; concentration: 4mM,1.44 ± 0.039
same,NP40-soluble protein abundance,[7]; concentration: 6mM,1.51 ± 0.057
same,NP40-soluble protein abundance,[7]; concentration: 8mM,1.52 ± 0.031
same,NP40-soluble protein abundance,[7]; concentration: 10mM,1.48 ± 0.063

# — the supplement of paper PMC6411743
